Hit rate of the full screen: of about 2,200 compounds, about 45 (2%) were called active. The list is a sample of the results. Results with a measured potency or affinity are listed apart. Values without a mark were called inactive. The rule behind the calls is not given here.

For the experiment, the target named is Runt-related transcription factor 1 (Homo sapiens) + Core-binding factor subunit beta (Homo sapiens) (UniProt Q01196+Q13951). Put plainly: Runt domain/CBFb-SMMHC interaction disruptors – biochemical, TR-FRET (AID 1438). Particulars: at 20 µM, active compounds read high.
Sequence of Runt-related transcription factor 1 (Homo sapiens) + Core-binding factor subunit beta (Homo sapiens) (Q01196 whole entry, looked up, the tested form may be a part): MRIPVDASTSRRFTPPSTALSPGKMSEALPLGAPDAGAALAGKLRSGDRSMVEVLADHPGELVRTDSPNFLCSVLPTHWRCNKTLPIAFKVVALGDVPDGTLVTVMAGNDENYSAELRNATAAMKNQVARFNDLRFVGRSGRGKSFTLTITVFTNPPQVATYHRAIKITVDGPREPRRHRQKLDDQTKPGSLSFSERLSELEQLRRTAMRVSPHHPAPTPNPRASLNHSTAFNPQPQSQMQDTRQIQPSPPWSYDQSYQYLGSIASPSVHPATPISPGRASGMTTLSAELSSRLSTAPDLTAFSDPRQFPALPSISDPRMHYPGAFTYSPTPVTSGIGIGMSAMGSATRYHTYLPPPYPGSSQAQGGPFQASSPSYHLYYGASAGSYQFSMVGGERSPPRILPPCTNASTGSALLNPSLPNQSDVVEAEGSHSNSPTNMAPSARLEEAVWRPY
Sequence of Runt-related transcription factor 1 (Homo sapiens) + Core-binding factor subunit beta (Homo sapiens) (Q13951 whole entry, looked up, the tested form may be a part): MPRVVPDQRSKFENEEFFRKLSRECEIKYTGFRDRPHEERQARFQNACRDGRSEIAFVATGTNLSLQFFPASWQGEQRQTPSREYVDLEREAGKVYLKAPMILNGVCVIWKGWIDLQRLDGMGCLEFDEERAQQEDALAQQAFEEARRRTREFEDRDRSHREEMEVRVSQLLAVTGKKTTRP
As to `Cc1ccc(-n2c(=O)c(C#N)cc3c(=O)n4cccc(C)c4nc32)cc1`, the inhibition – broadly, the change of the read-out against control, counted positive when it falls – was 48.6%.
The result for `Cc1cccn2c(=O)c3cc(C#N)c(=NC(=O)c4ccco4)n(Cc4ccco4)c3nc12` reads -9.7%.
With `COCCN1C=C(C(=O)OC)C(c2cc(Br)c(OC)c(OC)c2)C(C(=O)OC)=C1`, the inhibition is 47.6%.
In the case of `O=C(Nc1nc2c(s1)CN(Cc1ccccc1)CC2)C1CCCC1` it was -11.2%; in that of `Cc1cccn2c(=O)c3cc(C(N)=S)c(=N)n(CCCOC(C)C)c3nc12`, 63.5% (active).
The result for `CN(C)c1cccc(C(=O)OCc2cc(=O)oc3cc(O)ccc23)c1` reads 47.5%; that for `CCCN1CCc2c(sc(NC(=S)NC(=O)c3ccccc3)c2C#N)C1`, -14.1%; that for `COc1ccc(OCCn2cc(/C=C(\C#N)C(=O)NCc3ccco3)c3ccccc32)cc1`, -10.8%.
In the case of `CCc1nnc(NC(=O)c2sc3nc4c(cc3c2N)CCCCCC4)s1` it was 38.3%; in that of `COCCCn1c(=NC(=O)c2ccncc2)c(C#N)cc2c(=O)n3cccc(C)c3nc21`, 14%.
In the case of `Clc1ccc(C2=NN(c3ccccc3)C(c3ccco3)C2)cc1` (configuration not stated), the inhibition is 37.8%.
The result for `CNC(=O)/C(C#N)=C/c1c(N(Cc2ccccc2)Cc2ccccc2)nc2c(C)cccn2c1=O` reads -14.8%; that for `Nc1c(C(=O)NCc2ccco2)c2nc3ccccc3nc2n1CCc1ccccc1`, 42.7%.
The result for `CCOC(=O)c1cc2c(=O)n3ccccc3nc2n(CCCOC)c1=NC(=O)c1cccnc1` reads 47.6%.
The result for `CSc1nc(NCC(C)C)c2c3c(sc2n1)CN(C)CC3` reads 37.7%; that for `CCCn1c(=N)c(S(=O)(=O)c2ccccc2)cc2c(=O)n3ccccc3nc21`, -6.9%.
In the case of `O=C(O)CSc1c2c(nc3cc(C(=O)N4CCOCC4)ccc13)CCCC2`, the inhibition is -4.9%.
In the case of `CCN1/C(=C/C(=O)c2ccco2)Sc2ccccc21` it was 15.1%.
The result for `N#Cc1cc2cc3c(cc2nc1NCCNC(=S)NCCCN1CCOCC1)OCO3` reads -18.1%; that for `N#Cc1c(N)n(-c2cccc(C(=O)O)c2)c2nc3ccccc3nc12`, -8.2%.
The result for `N#Cc1c(NC(=S)NC(=O)c2ccccc2)sc2c1CCN(CCc1ccccc1)C2` reads 52% (active); that for `Cc1ccccc1Oc1nc2c(C)cccn2c(=O)c1/C=C(\C#N)C(=O)NC1CCS(=O)(=O)C1` (configuration not stated), -12.5%.
As for `N#Cc1c(N)[nH]c(=S)c(C#N)c1-c1ccccc1`, the inhibition was -64.2%.
The result for `COP(=O)(CC(=O)c1ccccc1)CC(=O)c1ccccc1` reads -7.7%; that for `COc1ccc(N2C3=C(C(=O)CC(C)(C)C3)C(c3ccccc3OC)C3=C2CC(C)(C)CC3=O)cc1`, 2.8%; that for `COc1cc(/C=C/C(=O)OCC(=O)Nc2ccccc2Sc2ccc(Cl)cc2)ccc1O`, 1.1%.
The result for `COc1ccc(CCn2c(=N)c(C(=O)NCc3ccco3)cc3c(=O)n4cccc(C)c4nc32)cc1` reads 21.9%.
The result for `O=c1oc2ccc3ccccc3c2cc1-c1nnc(-c2cccs2)o1` reads 29.8%.
As for `CCOC(=O)c1cc2c(=O)n3ccccc3nc2n(Cc2ccccc2)c1=N`, the inhibition was 41.8%.
The result for `CCN(CC)c1ccc(/C=N\NC(=O)c2cccc3cc[nH]c23)cc1` reads 5.9%.
As for `O=C(c1cc2ccccc2oc1=O)N1CCN(CCc2ccccc2)CC1`, the inhibition was 55.2% (active).
The result for `COCCCn1c(=O)/c(=C\c2ccc(OC(F)F)c(OC)c2)s/c1=C(/C#N)C(=O)NCCOC` reads -12.1%; that for `N=c1c(C(=O)NCc2ccc(F)cc2)cc2c(=O)n3ccccc3nc2n1Cc1cccnc1`, 48.7%; that for `C=C(C)CNC(=S)Nc1sc2c(c1C(=O)OCC)CC(C)(C)OC2`, -9.8%.
The result for `CCCN1C2=C(C(=O)CCC2)C(c2ccc(O)c(Br)c2)C2=C1CCCC2=O` reads 24.4%.
On to `COCCCNC(=O)c1c(N)n(-c2ccc(S(N)(=O)=O)cc2)c2nc3ccccc3nc12`, for which the inhibition is 43.4%.
In the case of `COc1ccc(-c2cc(C(F)(F)F)n3nc(N)nc3n2)cc1` it was 25.3%.
In the case of `COc1ccc(C2c3ccc(O)cc3Oc3ncn(CC(C)C)c(=N)c32)cc1` (configuration not stated) it was -6.8%.
In the case of `C=CCNc1sc(C(=O)c2cccs2)c(N)c1C#N` it was -0.1%.
Take `COc1ccc(C2C=C(c3ccccc3)Nc3ncnn32)cc1` (configuration not stated): the inhibition is 30.8%.
The result for `Cc1c2c(n3c(nc4ccccc43)c1C#N)N(CCCN(C)C)CC2` reads -5.5%.
The result for `CCn1nc(NC(=O)C2CCCO2)c2cc3cccc(C)c3nc21` (configuration not stated) reads 2.1%; that for `CCOC(=O)C1=C(O)/C(=C/c2cn(CC(=O)N3CCCC3)c3ccccc23)SC1=Nc1ccccc1`, 4%.
With `COCCn1c(=N)c(C(=O)NCCc2ccc(OC)cc2)cc2c(=O)n3cccc(C)c3nc21`, the inhibition was 23.3%.
In the case of `CC(C)OC(=O)c1c2nc3ccccc3nc2n2c1[nH]c(=O)c1ccccc12` it was -203%; in that of `Cc1cc(=O)oc2c(CN3CC(C)OC(C)C3)c(O)c(Cl)cc12` (configuration not stated), -12.9%.
Take `CC(C)Cn1c(N)c(C(=O)NCc2cccs2)c2nc3ccccc3nc21`: the inhibition was 17%.
The result for `CN(C)CCNc1c2c(c(C#N)c3nc4ccccc4n13)CCCC2` reads 21.3%.
Take `Oc1c(C=NCc2ccccc2)sc2ccccc12`: the inhibition is -12.8%.
The result for `Cc1cccn2c(=O)c3cc(S(=O)(=O)c4ccc(F)cc4)c(=N)n(Cc4ccco4)c3nc12` reads -6.5%; that for `Cc1ccc(C2C3=C(CC(C)(C)CC3=O)Nc3[nH]c(=S)[nH]c(=O)c32)cc1` (configuration not stated), 39.6%; that for `N=c1c(C(=O)NCc2ccc3c(c2)OCO3)cc2c(=O)n3ccccc3nc2n1Cc1cccnc1`, 48.7%.
The result for `C=CCNc1nc(NCc2ccccc2)c(C#N)c2c1CN(C)CC2` reads 31.3%; that for `Cc1cccn2c(=O)c(/C=C(\C#N)C(=O)NC3CCS(=O)(=O)C3)c(N3CC(C)OC(C)C3)nc12` (configuration not stated), -39.6%.
In the case of `CN1CCN(Cc2c(O)ccc3cc(-c4ccccn4)c(=O)oc23)CC1` it was -17.3%; in that of `COC(=O)Cc1cc(=O)oc2cc(O)ccc12`, 32.6%; in that of `N#Cc1c2c(c(Nc3ccccc3)n3c1nc1ccccc13)CCC2`, 33.8%.
On to `O=c1[nH]c2ccccc2n2c(-c3ccccc3)nnc12`, for which the inhibition is 84.1% (active).
In the case of `COc1ccc(-n2c(N)c(C(=O)NCc3ccco3)c3nc4ccccc4nc32)cc1` it was 42.9%.
In the case of `COCc1cc(=O)n2c([nH]c3ccccc32)c1C#N` it was 38.4%.
The result for `N#Cc1c(NC(=O)CSc2ncc(-c3ccccc3)n2CC2CCCO2)sc2c1CCCC2` (configuration not stated) reads -3.3%; that for `C=CCn1c(=N)c(C(=O)NCCCOC)cc2c(=O)n3cccc(C)c3nc21`, 2.9%; that for `Cc1ccc2[nH]cc(C(=O)CN3CCC4(CC3)OCCO4)c2c1`, 2.6%.
Turning to `CCCCn1c2nc3ccccc3nc2c2c(=N)oc(C)nc21`, the inhibition is 36.7%.
The result for `Cc1ccc(C)c(OCCn2cc(/C=C(\C#N)C(=O)NCc3ccco3)c3ccccc32)c1` reads 17.3%; that for `O=C(c1ccccc1)c1ccccc1N1C(=O)C=CC1=O`, 28.3%.
In the case of `CCOC(=O)C1=C(Cc2ccc(C)cc2)C(=O)c2ccccc2C1=O` it was 45.1%; in that of `Cc1ccc(C2C3=C(CC(C)(C)CC3=O)N(CCN3CCOCC3)C3=C2C(=O)CC(C)(C)C3)cc1`, 42.9%; in that of `COc1ccc(Br)cc1C1NC(=O)c2c(sc3c2CCN(C)C3)N1` (configuration not stated), 15%.
In the case of `CC(=O)c1c(N2CCN(C)CC2)nc(=S)n(Cc2ccccc2)c1C` it was 15.7%; in that of `CC(=O)N=c1c(C#N)cc2c(=O)n3cccc(C)c3nc2n1Cc1ccco1`, -8.8%.
For the compound `COc1cc(N2C(=O)C=CC2=O)c(OC)cc1Cl`, the inhibition was -8.5%.
The result for `COc1ccc2nc(Nc3sc4c(c3C(N)=O)CCCC4)sc2c1` reads 45.1%; that for `CCN1CCc2nc(SCC(=O)Nc3ccc(OC)cc3)c(C#N)cc2C1`, 20.7%; that for `O=C(COC(=O)COc1ccccc1[N+](=O)[O-])NC1CCCC1`, -6%.
Turning to `NNc1nc2sc3c(c2c(=O)n1C1CCCCC1)CCN(Cc1ccccc1)C3`, the inhibition was -9.4%.
In the case of `COc1ccc(CNC(=O)c2cc3c(=O)n4ccccc4nc3n(Cc3cccnc3)c2=N)cc1` it was 29.1%; in that of `COC(=O)Cc1c(C)c2cc(Cl)c(OC(=O)c3ccco3)cc2oc1=O`, 19.4%; in that of `Cc1cccc2cc(C#N)c(NCCNS(=O)(=O)c3ccccc3)nc12`, -12.6%.
The result for `CC1=CC(c2ccccc2)n2nc(NS(=O)(=O)c3ccc(C)cc3)nc2N1` (configuration not stated) reads 49.9%.
The result for `N#C/C(=C(/O)CCCl)c1ccccn1` reads -8%.
As to `Cc1ccc(/C=C/C(=O)Nc2cccc3ncccc23)o1`, the inhibition is 19.8%.
The result for `Fc1ccc(CSc2nc3ncccc3[nH]2)cc1` reads -9.6%; that for `CCOC(=O)c1cc2c(ccc3ccccc32)oc1=O`, -0.5%.
In the case of `COCCN(C(=O)CN1CCc2ccccc2C1)c1c(N)n(Cc2ccccc2)c(=O)[nH]c1=O` it was 23.7%; in that of `COCCCNC(=S)NCCNc1nc2c(C)c(C)ccc2cc1C#N`, -1.9%.
The result for `COc1ccc(/C=C2\CCc3c2nc2ccccc2c3C(=O)O)cc1OC` reads -11.1%.
`CCC(C)(C)n1nnnc1C(c1cc2cc3c(cc2[nH]c1=O)OCO3)N1CCN(C)CC1` (configuration not stated): the inhibition is 39.5%.
The result for `Cc1cccc(C)c1NC(=O)COC(=O)c1c2c(nc3ccccc13)/C(=C\c1ccc3c(c1)OCO3)CCC2` reads 1.3%; that for `CC1CCc2c(sc(Nc3nc4c(F)cccc4s3)c2C(N)=O)C1` (configuration not stated), 48.6%; that for `CCc1nnc(NC(=O)C2(C)COC(c3ccccc3)OC2)s1` (configuration not stated), -7%.
In the case of `COCCCNC(=O)c1cc2c(=O)n3cccc(C)c3nc2n(C(C)C)c1=N` it was 1.4%.

The values are drawn from PubChem BioAssay AID1438 (Sanford-Burnham Center for Chemical Genomics, 2008).
